Source: PubChem
Most compounds without a hit are left out; they make up all but 6.7% or so of the library.
C diff HTS: blocks growth of Clostridium difficile. Clostridium difficile clinical isolate growth, OD600, 24 h; hits give low values. AID 1259249. growth activity, negative = inhibition, % at 16 µg/mL (by protocol). 86,000 tested, 0.25% active;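 active means mean growth activity at or below -80% and every replicate also at or below -80%; inconclusive means mean at or below -80% but some replicate above -80%; inactive means mean growth activity above -80%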;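 further: 0% = DMSO wells and -100% = levofloxacin 16 µg/mL wells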
T cruzi growth-1: T. cruzi proliferation inhibition; inhibition, % at 8.34 µM; 77,000 tested, 5.9% active; AID 624255; T. cruzi beta-gal in NIH3T3, GalScreen luminescence, 90 h;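 active means mean inhibition above about 93%, with at least 55% of replicates each passing it, limit read from the data, passing the limit was not always enough; inconclusive means only one of those two conditions holds; inactive means neither condition holds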
Pf Dd2 growth: blocks growth of Plasmodium falciparum Dd2 parasites. P. falciparum Dd2 growth, SYBR Green, 72 h; hits give low values. activity change, % at 10 µM. 94,000 tested, 2.3% active; in the data active means activity change below about -80%; inconclusive means no clear call, values can overlap the other calls
T cruzi growth-2: blocks T. cruzi growth in NIH3T3 host cells; T. cruzi beta-gal in NIH3T3, GalScreen luminescence, 90 h; shares compounds with T cruzi growth-1; 5,600 tested, 72% active; inhibition, % at 8.35 µM;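 active means mean replicate inhibition above about 95% and at least 55% of replicates individually reaching it, limit read from the data; inconclusive means only one of the two criteria is met; inactive means neither criterion is met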
T cruzi growth-3: inhibitors of T. cruzi proliferation | 5,600 tested, 21% active | T. cruzi beta-gal in NIH3T3, GalScreen luminescence, 90 h | shares compounds with T cruzi growth-1 | inhibition, % at 2.09 µM;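 active means mean inhibition above about 95%, with at least 55% of replicates also reaching it, limit read from the data; inconclusive means meets just one of the two conditions; inactive means meets neither condition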;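 further: plate controls were neutral control median for no effect and positive control median for full effect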
3T3 cytotox: cytotoxicity in mouse NIH/3T3 fibroblasts | NIH/3T3 viability, CellTiter-Glo ATP luminescence, 90 h | 5,600 tested, 14% active | cytotoxicity (signal decrease), % at 8.35 µM | shares compounds with T cruzi growth-1;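 active means mean signal decrease across replicates above about 35% based on untreated-well scatter, with enough replicates individually passing, limit read from the data; inconclusive means no rule stated though some were filed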;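 further: 0% = median of neutral control wells and 100% = median of positive control wells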
3T3 cytotox 2: cytotoxicity in mouse NIH/3T3 fibroblasts | shares compounds with T cruzi growth-1 | NIH/3T3 viability, CellTiter-Glo ATP luminescence, 90 h | inhibition, % at 24.9 µM | 5,600 tested, 56% active;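 active means mean loss of cell viability signal at or above a set limit, and enough replicates individually reaching it; inconclusive means meets only the mean limit or only the replicate share; inactive means meets neither condition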;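 further: 0% = median of neutral control wells and 100% = median of positive control wells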
* marks the source's active call; other numbers are inactive results; ? = inconclusive; . = no result given.

SMILES	C diff HTS	T cruzi growth-1	Pf Dd2 growth	T cruzi growth-2	T cruzi growth-3	3T3 cytotox	3T3 cytotox 2
COc1ccc2c3c([nH]c2c1)[C@@H](CO)NCC31CN(C(=O)c2ccccc2)C1	4.8	.	-12.6	.	.	.	.
CCCC(=O)Nc1ccc2c(c1)C(=O)N(C)C[C@H](OC)[C@@H](C)CN(S(=O)(=O)c1cn(C)cn1)[C@H](C)CO2	.	44.0	14.5	.	.	.	.
COCC(=O)N1CCC2(CC1)CN(Cc1cccc(OC)c1)[C@H](CO)c1[nH]c3cc(OC)ccc3c12	1.7	.	?	.	.	.	.
C[C@H](CO)N1C[C@H](C)[C@@H](CN(C)C(=O)Nc2ccc(F)cc2)OCCCC[C@H](C)Oc2ccc(N(C)C)cc2C1=O	-2.8	-9.0	5.4	.	.	.	.
CN(C)C(=O)c1ccc(-c2ccc([C@@H]3[C@H]4CN(C(=O)C5CC5)CCCCN4[C@H]3CO)cc2)cc1	3.3	26.4	-35.1	.	.	.	.
COc1ccc(-c2ccc([C@H]3[C@H](C#N)N(C(=O)c4cccc(F)c4)[C@H]3CO)cc2)cc1	2.6	105.7*	?	100.9*	111.4*	5.5	22.3
CO[C@H]1CN(C)C(=O)c2cc(NS(=O)(=O)c3cccc(F)c3)ccc2OC[C@H](C)NC[C@H]1C	.	48.9	44.3	.	.	.	.
COc1cccc(-c2ccc([C@H]3[C@@H](CO)N4CCCCN(C(=O)NC(C)C)C[C@H]34)cc2)c1	9.9	116.7*	11.5	107.6*	68.9	-6.3	60.5*
O=C(Nc1cccc(F)c1)N1CCCCN2[C@@H](CO)[C@@H](c3ccc(C#Cc4cccnc4)cc3)[C@@H]2C1	33.7	100.5*	-72.4	106.1*	99.8*	59.1*	103.4*
C[C@@H]1CN([C@@H](C)CO)S(=O)(=O)c2ccc(C#Cc3ccccn3)cc2O[C@H]1CN(C)C(=O)C1CC1	-0.7	22.3	-9.1	.	.	.	.
COc1ccc(NC(=O)Nc2ccc3c(c2)C(=O)N([C@@H](C)CO)C[C@@H](C)[C@H](CN(C)S(=O)(=O)c2ccc(F)cc2)OCCCC[C@@H](C)O3)cc1	2.3	?	-44.8	109.2*	43.8	-25.1	11.3
CCC(=O)N(C)C[C@@H]1Oc2cc(C#CC3CCCCC3)ccc2S(=O)(=O)N([C@H](C)CO)C[C@@H]1C	-0.8	110.1*	-55.7	95.4*	84.3	12.0	104.5*
C[C@H]1CN([C@@H](C)CO)C(=O)c2c(c3ccccc3n2C)-c2ccccc2CO[C@@H]1CN(C)Cc1ccc(C(F)(F)F)cc1	37.0	.	-58.3	.	.	.	.
CO[C@H](CN(C)S(=O)(=O)c1ccc(Cl)cc1)[C@@H](C)CN(C(=O)Nc1ccccc1F)[C@@H](C)CO	.	57.8	-24.7	.	.	.	.
COc1ccc(S(=O)(=O)Nc2ccc3c(c2)C(=O)N([C@@H](C)CO)C[C@@H](C)[C@H](CN(C)C(=O)CCCN(C)C)OCCCC[C@@H](C)O3)cc1	3.2	18.0	31.6	.	.	.	.
C[C@@H]1CCCCO[C@H](CN(C)Cc2ccncc2)[C@H](C)CN([C@@H](C)CO)C(=O)c2cc(NC(=O)c3ccccc3)ccc2O1	-3.5	11.8	-31.5	.	.	.	.
C[C@@H]1CN([C@@H](C)CO)C(=O)c2cccc(NC(=O)c3ccc(-c4nccs4)cc3)c2O[C@@H]1CN(C)S(=O)(=O)c1ccc(Cl)cc1	-12.7	44.0	-79.0	.	.	.	.
Cc1ccc(S(=O)(=O)Nc2ccc3c(c2)C(=O)N([C@@H](C)CO)C[C@@H](C)[C@H](CN(C)S(=O)(=O)c2ccc(C)cc2)OCCCC[C@@H](C)O3)cc1	.	101.5*	-34.6	102.0*	?	0.4	12.8
C[C@@H]1CN([C@@H](C)CO)S(=O)(=O)c2ccc(-c3ccccc3)cc2O[C@H]1CN(C)C(=O)Nc1ccccc1F	.	54.8	-38.3	.	.	.	.
O=C(C[C@H]1C[C@@H]2c3cc(NC(=O)c4ccc5c(c4)OCO5)ccc3O[C@@H]2[C@@H](CO)O1)NCc1ccc(Oc2ccccc2)cc1	-5.4	147.9*	-27.7	110.8*	43.3	41.9*	34.1*
CO[C@@H]1CN(C)C(=O)c2cc(NC(=O)Nc3cc(F)ccc3F)ccc2OC[C@H](C)NC[C@@H]1C	.	35.0	-47.6	.	.	.	.
N#C[C@H]1[C@@H](c2ccc(-c3ccc(F)cc3)cc2)[C@@H](CO)N1C(=O)Cc1ccccc1	6.3	73.6	-6.5	.	.	.	.
Cc1ccc(S(=O)(=O)N(C)C[C@@H]2OCCCC[C@H](C)Oc3ccc(NC(=O)Nc4ccc(F)cc4)cc3C(=O)N([C@H](C)CO)C[C@@H]2C)cc1	.	109.0*	-61.4	96.7*	106.6*	3.0	41.4*
C[C@H](CO)N1C[C@H](C)[C@@H](CN(C)CC2CCCCC2)Oc2ccc(NS(=O)(=O)c3ccc(F)cc3)cc2CC1=O	-12.7	107.0*	-28.3	107.5*	89.0	33.4	103.9*
C[C@H]1CN([C@@H](C)CO)S(=O)(=O)c2ccc(C#CC3CC3)cc2O[C@@H]1CN(C)C(=O)c1cccnc1	-2.5	4.6	-18.2	.	.	.	.
SMILES	C diff HTS	T cruzi growth-1	Pf Dd2 growth	T cruzi growth-2	T cruzi growth-3	3T3 cytotox	3T3 cytotox 2
CO[C@H]1CN(C)C(=O)c2cc(NC(=O)Nc3cc(F)ccc3F)ccc2OC[C@H](C)NC[C@@H]1C	.	?	-22.8	8.7	-46.0	4.9	22.8
CCC(=O)N1CC[C@H]2[C@@H]1c1cc(-c3ccc(F)cc3)ccc1N(C)[C@H]2CO	1.5	?	-74.8	107.7*	71.4	-8.2	21.4
O=S(=O)(c1ccccc1F)N1C[C@@H]2N[C@H](C1)C2c1ccc(/C=C/c2ccccc2)cc1 (stereo partly drawn)	9.7	.	-78.2	.	.	.	.
Cc1ccccc1S(=O)(=O)N1C[C@H](O)COC[C@H]2O[C@H](CC(=O)O)CC[C@@H]21	2.5	-29.8	27.0	.	.	.	.
COc1ccccc1-c1ccc([C@@H]2[C@H](C#N)N(C(=O)C3CC3)[C@H]2CO)cc1	9.3	101.8*	10.8	48.5	-3.3	13.3	46.9*
CCCNC(=O)N(C)C[C@@H]1Oc2ncc(C#CCc3ccccc3)cc2C(=O)N([C@@H](C)CO)C[C@@H]1C	-5.2	.	-45.9	.	.	.	.
CCC(=O)N1CCC2(CC1)CN(C(=O)Nc1ccc(F)cc1)[C@H](CO)c1c2c2ccc(OC)cc2n1C	5.1	.	-35.5	.	.	.	.
O=C(C[C@@H]1CC[C@@H]2[C@H](COC[C@H](O)CN2S(=O)(=O)c2ccc(F)cc2)O1)NCC1CCCCC1	4.8	?	.	1.9	1.2	-8.4	20.6
COc1ccccc1C#Cc1ccc([C@@H]2[C@H]3CN(C(=O)C4CCC4)CCCCN3[C@H]2CO)cc1	1.0	97.5*	-19.3	102.1*	93.8	56.0*	105.2*
CC(C)C(=O)Nc1ccc2c(c1)C(=O)N(C)[C@@H]1CC[C@@H](CC(=O)NC3CCCC3)O[C@@H]1CO2	-1.3	-11.7	4.1	.	.	.	.
C[C@@H]1CCCCO[C@@H](CN(C)C(=O)Nc2ccc(C(F)(F)F)cc2)[C@H](C)CN([C@@H](C)CO)C(=O)c2cc(NC(=O)Nc3ccccc3)ccc2O1	-7.3	.	-28.4	.	.	.	.
CN(C)CCCNC(=O)[C@@H]1[C@@H](CO)[C@@H]2Cn3c(ccc(-c4ccccc4)c3=O)[C@H]1N2C(=O)CC1CC1	-6.0	-1.2	.	.	.	.	.
C[C@@H]1CN([C@H](C)CO)C(=O)c2cc(NC(=O)c3ccncc3)ccc2O[C@@H](C)CCCCO[C@H]1CN(C)Cc1ccccc1	-3.2	98.1*	-21.7	58.8	-33.2	-4.9	1.4
O=C(C[C@H]1C[C@@H]2c3cc(NC(=O)CC4CC4)ccc3O[C@@H]2[C@H](CO)O1)NCc1ccc2c(c1)OCO2	-0.4	34.8	1.9	.	.	.	.
